A short description of one assay: compound effects on differentiated 3T3-L1 adipocyte viability – cell-based, 3T3-L1 adipocytes, calcein-AM fluorescence, 48 h, basal, profiling panel (AID 1163). As to conditions: 3T3-L1 adipocytes viability, higher = more signal.
With `COCCCNC(=O)[C@@]1(Sc2ccc(C)cc2)CC(=O)N(C2CCCCC2)[C@@H]1c1ccc(CO)cc1`, the z-score was 0.152.

As to `[N-]=[N+]=Nc1ccccc1[C@H]1OC(c2ccc(OCCCO)cc2)=N[C@@]1(Cc1ccccc1)C(=O)N1CCCCC1`, the z-score is -0.019.

For `CC(C)OC(=O)C=C1C[C@@H](c2ccc(C(F)(F)F)cc2)O[C@@H](c2ccc(C(F)(F)F)cc2)O1`, the z-score is -0.168.

Turning to `[N-]=[N+]=Nc1ccccc1[C@@H]1OC(c2ccc(OCCCO)cc2)=N[C@]1(Cc1ccccc1)C(=O)NCC(O)CO` (stereo partly drawn), the z-score is 0.509.

Regarding `[N-]=[N+]=Nc1ccccc1C[C@]1(C(N)=O)N=C(c2ccc(OCCCO)cc2)O[C@H]1c1ccccc1N=[N+]=[N-]`, the z-score was 1.32.

With `C[C@@H]1NC(=O)[C@@]23C(=O)N[C@@H](Cc4ccccc4)C2[C@H](C)[C@@]2(C)O[C@H]2C3/C=C/C/C=C\CNC(=O)[C@@H]2CCCN2C1=O` (stereo partly drawn), the z-score is 0.389.

With `COCCCNC(=O)[C@]1(CCS(=O)(=O)c2ccccc2)N=C(c2ccc(OCCCO)cc2)O[C@@H]1c1ccccc1N=[N+]=[N-]`, the z-score was 0.108.

With `O=C1OCCC/C=C\[C@H]2OC34C=CCN(CCN5CCOCC5)C(=O)[C@H]3N(CCCCCCO)C(=O)[C@@H]4C12` (stereo partly drawn), the z-score is 1.3.

A further assay in a line: compound effects on hepatocellular carcinoma cell viability – HepG2, calcein-AM fluorescence, 48 h, basal, profiling panel (AID 1164). The following applies: higher = more signal.
For the molecule `[N-]=[N+]=NCc1ccccc1C[C@@]1(C(=O)N2CCCCC2)N=C(c2ccc(OCCCO)cc2)O[C@@H]1c1ccccc1`, the z-score is -2.13.

Take `O=C1O[C@@H](c2ccccc2)[C@@H](c2ccccc2)N2[C@@H](c3ccc(OCCO)cc3)[C@]3(C(=O)Nc4ccccc43)[C@@H](C(=O)O)[C@H]12`: the z-score is -0.888.

On to `CC(CO)N1C(=O)[C@@H]2[C@H]3C(=O)OCC=C[C@H]3OC23C=CCN(C(C)(C)C)C(=O)[C@@H]13` (stereo partly drawn), for which the z-score is -0.711.

Take `CN1C(=O)C2C=CC(C(O)c3cccc4ccccc34)N(N3CCCCC3)C2C1=O` (stereo not drawn): the z-score is -0.776.

`CN(C)C(=O)[C@]1(CCS(=O)(=O)c2ccccc2)N=C(c2ccc(OCCCO)cc2)O[C@@H]1c1ccccc1N=[N+]=[N-]`: the z-score is 0.591.

`COC(=O)[C@@]1(Cc2ccc(F)cc2)[C@H]2c3cc(C(=O)N4CCCC4)n(CCc4ccc(O)c(O)c4)c3C[C@H]2CN1C(=O)c1ccccc1`: the z-score was 0.609.

For the molecule `CN(C)CCCNC(=O)[C@@]1(c2ccc([N+](=O)[O-])cc2)CC(=O)N(CC23CC4CC(CC(C4)C2)C3)[C@@H]1c1ccc(CO)cc1I`, the z-score is -5.25.

Regarding `Cc1cc(C)c(C(O)C2C=CC3C(=O)NC(=O)C3N2Nc2ccc(Cl)cc2Cl)c(C)c1` (stereo not drawn), the z-score is -1.68.

`COCCOC(=O)N1C(=O)[C@@]2(c3cc(C#CC4=CCCCC4)ccc31)[C@H](c1ccc(OCCO)cc1)N1[C@H](c3ccccc3)[C@H](c3ccccc3)OC(=O)[C@H]1[C@@H]2C(=O)N1CCN(c2ncccn2)CC1`: the z-score is 0.47.

On to `C=CCC(OC(C)=O)[C@@H]1[C@@H](N(Cc2ccc(-c3ccccc3)cc2)C(=O)Cc2ccc(F)cc2)c2cc(OCCCO)ccc2N1C(=O)Cc1ccc(OC)cc1` (stereo partly drawn), for which the z-score is 0.833.

As for `COC(=O)[C@@]1(Cc2ccc(OC)cc2)[C@H]2c3cc(C(=O)N(C)C)n(C[C@H](O)CO)c3C[C@H]2CN1C(=O)c1ccccc1`, the z-score is -0.285.

Regarding `Cn1cccc1C(O)C1C=CC2C(=O)NC(=O)C2N1Nc1ccc(Cl)cc1Cl` (stereo not drawn), the z-score is -1.5.

With `COc1ccc([Si](C)(C)[C@@H]2[C@@H](CC(=O)N(CCO)Cc3ccccc3)O[C@]3(C(=O)N(Cc4cccc(N5C(=O)c6cccc7cccc5c67)c4)c4ccccc43)[C@H]2C)cc1`, the z-score is -1.12.

Turning to `Cc1ccc(S[C@]2(C(=O)NCC(F)(F)F)CC(=O)N(Cc3ccccc3C(F)(F)F)[C@@H]2c2ccc(CO)cc2I)cc1`, the z-score is 0.707.

On to `CCOc1cc(C(O)C2C=CC3C(=O)N(c4ccccc4)C(=O)C3N2Nc2ccc(C#N)cc2)ccc1O` (stereo not drawn), for which the z-score is 0.264.

For the molecule `COCCOC(=O)N1C(=O)[C@@]2(c3ccccc31)[C@H](C(=O)N1CCN(c3ncccn3)CC1)[C@H]1C(=O)O[C@H](c3ccccc3)[C@H](c3ccccc3)N1[C@@H]2c1ccc(O)cc1`, the z-score is 0.102.

With `CCCC[C@@H]1C[C@H]1[C@@H](NC(=O)c1cccs1)c1ccc(C(F)(F)F)cc1`, the z-score was -0.655.

Turning to `COC(=O)c1ccc([C@H](NC(=O)c2ccco2)[C@]2(C)C[C@H]2C2CCCCC2)cc1`, the z-score was -2.43.

With `O[C@@H](Cc1ccccc1)[C@@H](/C=C/C1CC1)N(CC#Cc1ccccc1)Cc1cccc(Cl)c1`, the z-score is 0.891.

As to `N#Cc1ccc(C(O)C2C=CC3C(=O)N(c4ccccc4)C(=O)C3N2Nc2ccccc2)cc1` (stereo not drawn), the z-score is -0.638.

Source of the values: PubChem BioAssay.
Also: test concentration not given here.
